Each structure is given as a SMILES string. The source made the active and inactive calls.

The values below come from PubChem BioAssay.

A short description of experiment [1]: E. coli DRC41 culture turbidity changes, primary screen, E. coli filamentation inducer project, strain DRC41, OD650, 48 h (AID 1152).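 Note: E. coli MC1000 strain DRC41 lacking acrAB efflux pump and sulA.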 As to conditions: E. coli DRC41 (acrAB sulA), higher = more signal, called active from +8 up or from −8 down.
A short description of experiment [2]: small-molecule binders of probe aLefty1, primary screen, biochemical, small-molecule microarray, 635/667 nm fluorescence (AID 1153).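 Note: score merges spot fluorescence with signal-to-noise ratio from the scanned slide images.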 The conditions noted are these: higher = more signal.
A short description of experiment [3]: PSAC antagonists in infected red cells, primary screen, cell-based, P. falciparum Indochina, OD700, 1 h (AID 1154). As to conditions: P. falciparum Indochina infected RBC osmotic lysis, higher = more signal, called active from +8 up or from −8 down.
Experiment [4] can be described thus: PSAC antagonists in infected red cells, primary screen, cell-based, P. falciparum Indochina, OD700, 2 h (AID 1155).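 Note: lysis reports solute entry through the parasite surface anion channel PSAC; channel blockers reduce lysis of infected cells.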 The conditions noted are these: P. falciparum Indochina infected erythrocytes, osmotic lysis OD700; higher = more signal, called active from +8 up or from −8 down.
Experiment [5] is described as follows: osmotic lysis modulators in infected erythrocytes, primary screen, PSAC antagonist project, cell-based, P. falciparum Indochina, OD700, 3 h (AID 1156). The conditions noted are these: higher = more signal, called active from +8 up or from −8 down.
Experiment [6] is described as follows: PSAC antagonists in infected red cells, primary screen, cell-based, P. falciparum Indochina, OD700, 18 h (AID 1157). The conditions noted are these: P. falciparum Indochina infected erythrocytes, osmotic lysis OD700, 18 h; higher = more signal, called active from +8 up or from −8 down.
The nature of experiment [7]: modulators of S6 phosphorylation in cells, primary screen, cell-based, A549, cytoblot, luminescence, serum-stimulated (AID 1158).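 Note: serum-stimulated A549 lung adenocarcinoma cells; signal is phosphorylated S6 detected by cytoblot immunostaining with HRP secondary.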 The conditions noted are these: A549 phospho-S6 cytoblot, 5 h, higher = more signal.
The target in experiment [8] is NADPH oxidase 2 (Homo sapiens) (UniProt P04839). The experiment can be described thus: NOX2-dependent H2O2 signal modulators, primary screen, NOX inhibitor project, cell-based, HEK293-NOX2, PMA-stimulated, Amplex Red fluorescence (AID 1159). Note: test concentration not given here. As to conditions: 45 min, higher = more signal, called active from +8 up or from −8 down.
In experiment [9] the target is NADPH oxidase 4 (Homo sapiens) (UniProt Q9NPH5). The experiment can be described thus: NOX4-dependent H2O2 signal modulators, primary screen, NOX inhibitor project, cell-based, HEK293-NOX4, tetracycline-induced, Amplex Red fluorescence (AID 1160). As to conditions: 45 min, higher = more signal, called active from +8 up or from −8 down.
The target in experiment [10] is NADPH oxidase 5 (Homo sapiens) (UniProt Q96PH1). The experiment can be described thus: NOX5-dependent H2O2 signal modulators, primary screen, NOX inhibitor project, cell-based, HEK293-NOX5, Amplex Red fluorescence (AID 1161). The conditions noted are these: HEK293-NOX5, ionomycin, 45 min, higher = more signal.
NADPH oxidase 5 (Homo sapiens), sequence (Q96PH1 whole entry, looked up): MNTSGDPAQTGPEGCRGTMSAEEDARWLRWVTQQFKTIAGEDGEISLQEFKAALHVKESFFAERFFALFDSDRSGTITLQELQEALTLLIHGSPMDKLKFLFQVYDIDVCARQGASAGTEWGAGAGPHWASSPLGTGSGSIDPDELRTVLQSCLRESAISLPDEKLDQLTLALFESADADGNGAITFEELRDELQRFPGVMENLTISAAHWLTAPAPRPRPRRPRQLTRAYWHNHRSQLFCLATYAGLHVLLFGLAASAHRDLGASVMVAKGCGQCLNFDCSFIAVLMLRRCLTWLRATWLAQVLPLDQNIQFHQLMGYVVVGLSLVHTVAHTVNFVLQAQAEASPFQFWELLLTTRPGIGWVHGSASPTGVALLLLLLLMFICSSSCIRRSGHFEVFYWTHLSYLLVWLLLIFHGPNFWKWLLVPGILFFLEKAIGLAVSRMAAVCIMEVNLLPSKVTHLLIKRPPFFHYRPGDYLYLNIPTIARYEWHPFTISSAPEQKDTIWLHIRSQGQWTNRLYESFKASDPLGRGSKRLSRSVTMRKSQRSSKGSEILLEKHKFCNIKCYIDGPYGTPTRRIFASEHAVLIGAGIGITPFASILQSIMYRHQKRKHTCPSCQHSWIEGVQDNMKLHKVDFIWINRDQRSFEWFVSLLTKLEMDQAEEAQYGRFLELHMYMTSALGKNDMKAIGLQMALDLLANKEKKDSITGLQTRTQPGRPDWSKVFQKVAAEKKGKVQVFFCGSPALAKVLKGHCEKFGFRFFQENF

NADPH oxidase 2 (Homo sapiens), sequence (P04839 whole entry, looked up): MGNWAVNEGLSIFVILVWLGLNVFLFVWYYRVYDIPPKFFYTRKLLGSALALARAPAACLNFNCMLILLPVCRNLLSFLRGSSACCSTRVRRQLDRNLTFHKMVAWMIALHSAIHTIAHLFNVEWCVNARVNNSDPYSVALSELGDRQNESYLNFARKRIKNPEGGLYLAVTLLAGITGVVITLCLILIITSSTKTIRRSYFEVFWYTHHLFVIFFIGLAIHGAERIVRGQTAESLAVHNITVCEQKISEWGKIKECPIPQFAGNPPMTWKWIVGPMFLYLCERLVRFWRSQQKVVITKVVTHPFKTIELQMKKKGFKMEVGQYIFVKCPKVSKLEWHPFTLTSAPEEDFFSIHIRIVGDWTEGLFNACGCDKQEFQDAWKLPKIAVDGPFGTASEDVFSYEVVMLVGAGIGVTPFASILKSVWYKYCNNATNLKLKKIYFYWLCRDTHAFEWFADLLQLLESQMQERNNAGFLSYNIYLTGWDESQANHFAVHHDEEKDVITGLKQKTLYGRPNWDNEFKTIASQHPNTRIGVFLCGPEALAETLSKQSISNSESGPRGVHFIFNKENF
NADPH oxidase 4 (Homo sapiens), sequence (Q9NPH5 whole entry, looked up): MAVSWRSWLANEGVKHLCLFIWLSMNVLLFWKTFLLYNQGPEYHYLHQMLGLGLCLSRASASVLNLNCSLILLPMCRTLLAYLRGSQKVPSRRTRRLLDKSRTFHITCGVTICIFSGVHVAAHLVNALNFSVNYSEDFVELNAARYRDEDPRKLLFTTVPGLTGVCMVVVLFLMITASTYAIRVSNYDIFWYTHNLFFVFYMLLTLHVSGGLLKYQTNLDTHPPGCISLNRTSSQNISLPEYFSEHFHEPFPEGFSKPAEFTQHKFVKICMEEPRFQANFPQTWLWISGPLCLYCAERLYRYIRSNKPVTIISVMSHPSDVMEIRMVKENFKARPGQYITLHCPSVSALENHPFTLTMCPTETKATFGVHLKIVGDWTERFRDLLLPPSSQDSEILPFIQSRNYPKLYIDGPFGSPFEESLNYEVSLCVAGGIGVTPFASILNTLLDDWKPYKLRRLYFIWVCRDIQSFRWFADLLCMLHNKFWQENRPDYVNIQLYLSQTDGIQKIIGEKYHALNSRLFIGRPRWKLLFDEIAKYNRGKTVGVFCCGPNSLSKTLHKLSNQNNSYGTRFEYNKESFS

For the compound `CCCNC(=O)[C@@]1(c2ccc([N+](=O)[O-])cc2)CC(=O)N(C2CCCCC2)[C@@H]1c1ccc(CO)cc1I`, the z-score is -0.123 (inactive) in experiment [1]; 19.3 (active) in [3]; 3.4 (inactive) in experiment [4]; 3.38 (inactive) in [5]; 0.722 (inactive) in experiment [6]; -0.275 in [7]. The z-score in [8] is 1.02 (inactive); in experiment [9], 0.187 (inactive); in experiment [10] it was 1.16. Further, in experiment [2], the composite z-score turned out to be 0.317.

`COC(=O)C(CC#Cc1ccc2c(c1)[C@]1(C(=O)N2)[C@H](C(=O)O)[C@H]2C(=O)O[C@H](c3ccccc3)[C@H](c3ccccc3)N2[C@@H]1c1ccccc1OCCO)C(=O)OC`: the z-score in experiment [1] is -1.21 (inactive); in experiment [3], 4.19 (inactive); in experiment [4], 0.487 (inactive); in experiment [5], -5.95 (inactive); in experiment [6], -0.008 (inactive); in [7], 0.029. Also, the z-score in [8] was 1.37 (inactive); in [9], -1.33 (inactive); in experiment [10] it was 1.19. The same compound returned a composite z-score in experiment [2] of 0.658.

Turning to `COc1ccc(C(O)C2C=CC3C(=O)N(C)C(=O)C3N2N2CCCCC2)cc1` (stereo not given), the z-score was -0.625 (inactive) in experiment [1]; 1.41 (inactive) in [3]; 1.36 (inactive) in experiment [4]; -0.138 (inactive) in experiment [5]; 1.25 (inactive) in [6]; -0.734 in [7]. For the same compound, the z-score in experiment [8] is -0.378 (inactive); in experiment [9], -0.744 (inactive); in experiment [10] it was -0.369. The compound further registered a composite z-score in [2] of 0.381.

As to `CCCCN1CC=CC23O[C@@H]4C=CCOC(=O)[C@@H]4[C@H]2C(=O)N(C(C)CO)[C@@H]3C1=O` (stereo not given in full), the z-score in [1] was -0.65 (inactive); in experiment [3], 0.596 (inactive); in experiment [4] it was -0.404 (inactive); in experiment [5] it was 0.436 (inactive); in [6] it was 0.111 (inactive); in experiment [7] it was -0.163. Also, the z-score is 0.953 (inactive) in [8], 0.56 (inactive) in experiment [9] and 1.51 in experiment [10]. In addition, the composite z-score in experiment [2] is -0.045.

In the case of `C=CCNC(=O)[C@@H]1[C@H]2C(=O)O[C@H](c3ccccc3)[C@H](c3ccccc3)N2[C@H](c2ccccc2OCCO)[C@@]12C(=O)N(C(=O)OCCOC)c1ccc(C#CC3=CCCCC3)cc12`, the z-score is 0.889 (inactive) in [1]; 2.66 (inactive) in [3]; 0.741 (inactive) in experiment [4]; 0.123 (inactive) in experiment [5]; 0.906 (inactive) in experiment [6]; 0.325 in experiment [7]. Besides, the values for the z-score in experiment [8], in [9] and in experiment [10] were 1.54 (inactive), 1.44 (inactive) and 1.32, respectively. For the same compound, the composite z-score in experiment [2] was -0.0075.

Take `Cc1ccc(S[C@]2(C(=O)NCC(C)C)CC(=O)N(Cc3ccccc3Cl)[C@@H]2c2ccc(CO)cc2I)cc1`: the z-score in [1] was -0.455 (inactive); in experiment [3], 3.05 (inactive); in experiment [4], 0.592 (inactive); in [5], 1.24 (inactive); in experiment [6] it was 0.254 (inactive); in experiment [7], 0.464. Besides, the z-score is 2.55 (inactive) in [8], -0.402 (inactive) in [9] and 1.52 in experiment [10]. Further, the composite z-score in experiment [2] was 0.258.

Consider `O=C1C[C@]2(c3ccc([N+](=O)[O-])cc3)C(=O)N(Cc3ccccc3)c3cc(CO)ccc3[C@H]2N1CC12CC3CC(CC(C3)C1)C2`, for which the z-score was -0.06 (inactive) in [1]; 0.556 (inactive) in experiment [3]; 0.37 (inactive) in experiment [4]; -0.401 (inactive) in [5]; 0.23 (inactive) in [6]; -0.218 in experiment [7]. Moreover, the z-score in experiment [8] is 0.135 (inactive); in experiment [9], 0.256 (inactive); in experiment [10], 0.664. In addition, the composite z-score in [2] is -0.678.

With `CO[C@H]1O[C@H](CO)[C@@H](OC(=O)Nc2ccccc2-c2ccccc2)[C@H](OC(=O)Nc2ccc3c(c2)OCO3)[C@@H]1OC(=O)Nc1ccc2c(c1)OCO2`, the z-score in experiment [1] is -0.609 (inactive); in [3], 15.3 (active); in [4], 2.72 (inactive); in experiment [5] it was 1.22 (inactive); in experiment [6] it was 1.11 (inactive); in [7], -0.0176. Besides, the z-score in experiment [8] is 0.878 (inactive); in experiment [9], -0.722 (inactive); in [10], -1.49. This compound also yielded a composite z-score in experiment [2] of 0.658.

As for `NCCCCCNC(=O)[C@@H]1C[C@@H]2C(=O)N[C@@H](CCCCN)C(=O)N2[C@@H]1c1cccc(OCCO)c1`, the z-score is 1.17 (inactive) in experiment [1]; 0.539 (inactive) in experiment [3]; 0.0681 (inactive) in experiment [4]; 1.24 (inactive) in [5]; 0.0802 (inactive) in experiment [6]; -0.157 in experiment [7]. For the same compound, the z-score in [8] was 0.141 (inactive); in [9], 0.557 (inactive); in experiment [10], 0.582. The compound also gave a composite z-score in experiment [2] of -0.432.

Turning to `Cc1c(NC(=O)/C(C#N)=C/C=C/c2ccc(N(C)C)cc2)c(=O)n(-c2ccccc2)n1C`, the z-score in [1] was 0.504 (inactive); in experiment [3], 16.3 (active); in [4], 2.8 (inactive); in experiment [5], -0.164 (inactive); in [6] it was 0.89 (inactive); in experiment [7], -0.466. Also, the figures for the z-score in [8], in experiment [9] and in experiment [10] were -2.41 (inactive), -1.51 (inactive) and -0.807, respectively. In addition, the composite z-score in experiment [2] is 0.628.

For the compound `COc1ccc(C(O)C2C=CC3C(=O)N(c4ccccc4)C(=O)C3N2Nc2ccccc2)cc1OCc1ccccc1` (stereo not given), the z-score in [1] was -1.1 (inactive); in experiment [3], 3.82 (inactive); in [4], 1.49 (inactive); in experiment [5] it was 0.421 (inactive); in experiment [6], 1.1 (inactive); in experiment [7], -1.39. In addition, the z-score was -1.19 (inactive) in experiment [8], -3.65 (inactive) in [9] and -2.48 in experiment [10]. This compound showed a composite z-score in [2] of 0.0924.

Turning to `CCOC(=O)[C@@H]1[C@@H]2C(=O)N(CC)C(=O)[C@@H]2C[C@@H]1Sc1ccccc1`, the z-score in [1] is -0.785 (inactive); in experiment [3] it was 1.44 (inactive); in experiment [4] it was 1.16 (inactive); in experiment [5], -0.245 (inactive); in experiment [6], 0.905 (inactive); in experiment [7], -0.502. Moreover, the z-score is -2.32 (inactive) in experiment [8], -4.05 (inactive) in [9] and -0.796 in experiment [10]. The compound also displayed a composite z-score in experiment [2] of -0.247.

For `CCOC(=O)C[C@H]1[C@H](OC(=O)c2ccc(-c3ccccc3)cc2)[C@@H](NC(=O)c2ccc3ccccc3c2)c2cc(OCCCO)ccc2N1C(=O)c1ccc2ccccc2n1`, the z-score in experiment [1] is -0.572 (inactive); in [3], 4.55 (inactive); in experiment [4], 0.568 (inactive); in experiment [5], -0.559 (inactive); in experiment [6], 0.159 (inactive); in experiment [7], 0.762. The values for the z-score in [8], in experiment [9] and in experiment [10] were -1.35 (inactive), 0.928 (inactive) and 0.0885, respectively. In [2], this compound yielded a composite z-score of 0.302.
